High-throughput results as filed in PubChem BioAssay.
PERK inh – human PERK inhibition, primary cell-based screen. CHO PERK-DD fusion, SEAP luminescence translation reporter. Q9NZJ5. hit rate 0.17% among 220,000. inhibition, % at 5.6 µM. AID 1416;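 active = inhibition above the mean inhibition of all tested compounds plus 3 SD, set separately per screening campaign, cut at about 2.9% in these data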;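 also: PERK kinase domain activated by AP20187 dimerizer at 100 nM; 0% = DMSO with dimerizer and 100% = rapamycin at 8.4 µM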
PABP1 MLLE inh – blocks PAM2 peptide binding to the PABP1 MLLE domain | AID 588489 | hit rate 0.36% among 360,000 | inhibition, % at 20 µM | GST-MLLE / FITC-PAM2 fluorescence polarization; in the data active = inhibition above about 35%, passing the limit was not always enough;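 also: plate controls were DMSO wells with GST-MLLE for no effect and wells lacking GST-MLLE protein for full effect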
eIF4E 4G PPI – inhibitors of eIF4E and eIF4G interaction in translation initiation | P63073+Q04637 | TR-FRET eIF4E-eIF4GI(517-606) binding, 2 h | inhibition, % at 21.7 µM | hit rate 0.37% among 220,000 | AID 782;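 active = inhibition above about 30%, limit read from the data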;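 also: 0% = full FRET control wells and 100% = background wells lacking eIF4GI fragment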
eIF4H inh – inhibitors of RNA binding by human eIF4H. inhibition, % at 35 µM. hit rate 0.94% among 290,000. eIF4H fluorescence polarization binding assay;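 also: calls also rest on retests at 20 µM and on dose response follow-up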
PABP polyA inh – PABP-poly(A) binding inhibition | P11940 | PABP-poly(A) RNA binding, fluorescence polarization | calls only at 35 µM | hit rate 1% among 290,000;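 also: calls also rest on retests at 20 µM and on dose response follow-up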
Numbers without * were called inactive; i = inactive; ? = inconclusive; · = no result shown; + = active, no number; [ ] = another dose, or the depositor's remark. The list is not random: actives were taken first. Their share in the collection is about 1.6%. Unless noted, no rule for the calls is given here.

SMILES	PERK inh	PABP1 MLLE inh	eIF4E 4G PPI	eIF4H inh	PABP polyA inh
CCOC(=O)C1=C(C)N(C)C(=O)NC1c1cc2c(cc1[N+](=O)[O-])OCO2 (centres undefined)	0	14	0	93*	+
COc1ccccc1P(=O)(c1ccccc1)c1ccc([N+](=O)[O-])cc1 (centres undefined)	·	4	·	-4	i
CCOc1ccccc1NC(=S)NNS(=O)(=O)c1c(C)cc(C)cc1C	2	41*	0	0	i
CCOC(=O)C1=C(O)/C(=C\c2sccc2C)N=C1C	1	9	23	78*	+
COCCn1c(SCC(=O)NC2CCCCC2)nc2c(c1=O)SCC2	·	11	·	10	i
NCc1cc2c3c(c1)CCCN3CCC2	·	36*	·	93*	+
CCC(C(=O)Nc1cccc(C(=O)O)c1C)c1ccccc1 (centres undefined)	3.5*	16	1	3	i
CCOC(=O)C1CCN(C(=O)Nc2ccc3nc(-c4ccco4)c(-c4ccco4)nc3c2)CC1	1	13	44*[fluorescence artefact?]	?	i
O=c1/c(=C/c2ccco2)sc2nc(-c3ccccc3Br)nn12	1	5	-1	45*	+
Cc1cc(O)cc(O)c1/C=N/NC(=O)c1ccc2c(c1)OCCO2	·	49*	·	·	·
Cc1cccc(NC(=S)NC(=O)/C=C/c2ccco2)n1	-1	11	-4	56*	+
CCc1ccc(/C=N/NC(=O)c2nnn(-c3nonc3N)c2CN2CCOCC2)cc1	·	11	·	·	·
O=c1cc(-c2cc3ccccc3o2)c2cc(O)ccc2o1	·	0	·	80*	+
COc1ccc(Cc2noc(CN3CCCN(C4Cc5ccccc5C4)CC3)n2)cc1OC	0	10	-1	-5	i
Cc1ccc(C)c(N2C(=N)S/C(=C\c3ccc(-c4ccccc4C(=O)O)o3)C2=O)c1	2	-64	6	44	i
CCc1nnc(NC(=O)CSc2nc3[nH]c(=O)cc(O)c3s2)s1	·	13	·	·	·
CCOC(=O)c1sc(N)c(C#N)c1COC(=O)CNC(=O)c1ccccc1	0	-104	-4	133	+
CCn1c(C)c(C(C)=O)c(N2CCN(c3ccc(OC)cc3)CC2)nc1=S	0	-87	6	83	i
COc1cc(/C=C(\C#N)c2nc(-c3cc4ccccc4oc3=O)cs2)ccc1O	1	-96	23	3	i
CC(Cc1ccco1)NC(=O)c1ccc(C(F)(F)F)cc1 (centres undefined)	·	9	·	4	i
S=C1N(c2ccccc2)CN(CCN2CCOCC2)CN1c1ccccc1	1	9	39*	-2	i
O=C(NNC(=S)NC(=O)c1ccccc1[N+](=O)[O-])c1ccccc1O	-1	16	-4	16	i
O=c1c2cc(N3CCOCC3)ccc2[nH]c(=S)n1Cc1ccccn1	1	-28	8	37*	+
COc1cc(-c2noc(C)c2/C=C/c2cccc([N+](=O)[O-])c2)cc(OC)c1OC	·	-10	·	-8	i
O=C(NCCCN1CCOCC1)c1ccc(Cl)cc1Cl	·	6	·	1	i
SMILES	PERK inh	PABP1 MLLE inh	eIF4E 4G PPI	eIF4H inh	PABP polyA inh
O=C(N/N=C/c1ccncc1)c1cc([N+](=O)[O-])cc([N+](=O)[O-])c1O	1	6	13	76*	i
CC(=O)c1cc(CN2CCN(C(C)C)C(CCO)C2)cs1 (centres undefined)	2	0	5	13	i
CCCCOP(=O)(OCCCC)C(Nc1ccccc1)c1ccc2c(c1)OCO2 (centres undefined)	0	4	1	+	+
CCN(C(=O)COC(=O)c1cccc(NS(=O)(=O)c2ccc(F)c(F)c2)c1)C1CCS(=O)(=O)C1 (centres undefined)	1	·	-2	-12	i
Cc1[nH]c2ccccc2c1C(c1ccccn1)c1c(C)[nH]c2ccccc12	0	7	0	55*	+
CC(NC(=O)COC(=O)c1nc(Cl)ccc1Cl)c1ccccc1 (centres undefined)	·	-2	·	·	·
CCCCc1c(C)nc2ccc(C)cc2c1SCCC(=O)O	0	2	1	-2	i
O=S(=O)(c1ccc(OC(F)(F)F)cc1)N1CCCC(N2CCOCC2)C1 (centres undefined)	·	8	·	-15	i
